# Data taken from PubChem BioAssay AID1159580 (chemical genetic matrix, 2015).
# Where “and” joins values, the source holds several entries; their conditions need not be identical. Equal entries are not always repeated. Screen size: about 5,500 compounds; about 2,000 (36%) were called active. Roughly 18% stayed inconclusive and do not appear here. The list shows a part of the results. A number with no mark means an inactive call. No stated cut-off is given here; in the data, active means normalized growth mostly below about 0.91 (no sharp cut-off); inconclusive means no clear call, values can overlap the other calls; inactive means mostly above about 0.92.
# Assay: chemical genetic growth profiling, strain panel (AID 1159580);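 further: tested at 20 µM; growth read once vehicle control cultures reached saturation at 30 °C; 1 = growth at the plate median or of vehicle wells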
# Conditions: S. cerevisiae deletion strains, growth OD
structure (smiles),measurement,setting,value
O=S(=O)(N/N=C\c1ccc(Cl)cc1)c1ccc(-c2ccccn2)s1,normalized growth,"locus YAL013W, strain DEP1, stronger effect = lower value",0.973
same,normalized growth,"locus YAR019C, strain CDC15, stronger effect = lower value",0.993
same,normalized growth,"locus YBL105C, strain PKC1, stronger effect = lower value",0.981
same,normalized growth,"locus YBR135W, strain CKS1, stronger effect = lower value",0.98
same,normalized growth,"locus YBR136W, strain MEC1, stronger effect = lower value",0.982
same,normalized growth,"locus YBR160W, strain CDC28, stronger effect = lower value",0.969
same,normalized growth,"locus YBR229C, strain ROT2, stronger effect = lower value",0.994
same,normalized growth,"locus YDL017W, strain CDC7, stronger effect = lower value",0.978
same,normalized growth,"locus YDL028C, strain MPS1, stronger effect = lower value",0.969
same,normalized growth,"locus YDL101C, strain DUN1, stronger effect = lower value",0.979 and 0.977
same,normalized growth,"locus YDL108W, strain KIN28, stronger effect = lower value",0.976
same,normalized growth,"locus YDL132W, strain cdc53, stronger effect = lower value",0.975
same,normalized growth,"locus YDL134C, strain PPH21, stronger effect = lower value",0.931
same,normalized growth,"locus YDL214C, strain PRR2, stronger effect = lower value",0.98
same,normalized growth,"locus YDR052C, strain DBF4, stronger effect = lower value",0.97
same,normalized growth,"locus YDR054C, strain cdc34, stronger effect = lower value",0.979
same,normalized growth,"locus YDR150W, strain NUM1, stronger effect = lower value",0.976
same,normalized growth,"locus YDR226W, strain ADK1, stronger effect = lower value",0.988
same,normalized growth,"locus YDR477W, strain SNF1, stronger effect = lower value",0.958
same,normalized growth,"locus YEL061C, strain CIN8, stronger effect = lower value",0.935
same,normalized growth,"locus YER123W, strain YCK3, stronger effect = lower value",0.96
same,normalized growth,"locus YER133W, strain GLC7, stronger effect = lower value",0.99
same,normalized growth,"locus YFL009W, strain cdc4, stronger effect = lower value",0.974
same,normalized growth,"locus YFL029C, strain CAK1, stronger effect = lower value",0.994
same,normalized growth,"locus YFR003C, strain YPI1, stronger effect = lower value",0.976
same,normalized growth,"locus YFR019W, strain FAB1, stronger effect = lower value",0.976
same,normalized growth,"locus YFR028C, strain CDC14, stronger effect = lower value",0.973
same,normalized growth,"locus YGR040W, strain KSS1, stronger effect = lower value",0.96
same,normalized growth,"locus YGR052W, strain FMP48, stronger effect = lower value",0.947
same,normalized growth,"locus YGR078C, strain PAC10, stronger effect = lower value",0.975
same,normalized growth,"locus YGR092W, strain DBF2, stronger effect = lower value",0.942
same,normalized growth,"locus YHR030C, strain SLT2, stronger effect = lower value",0.797 and 1.04
same,normalized growth,"locus YHR079C, strain IRE1, stronger effect = lower value",1.07
same,normalized growth,"locus YHR082C, strain KSP1, stronger effect = lower value",1.02
same,normalized growth,"locus YHR087W, strain rtc3, stronger effect = lower value",0.998
same,normalized growth,"locus YHR205W, strain SCH9, stronger effect = lower value",0.983
same,normalized growth,"locus YIL147C, strain SLN1, stronger effect = lower value",0.975
same,normalized growth,"locus YJL095W, strain BCK1, stronger effect = lower value",0.961
same,normalized growth,"locus YJL128C, strain PBS2, stronger effect = lower value",0.946
same,normalized growth,"locus YJL157C, strain FAR1, stronger effect = lower value",0.98
same,normalized growth,"locus YJL187C, strain SWE1, stronger effect = lower value",1.02
same,normalized growth,"locus YJR016C, strain ILV3, stronger effect = lower value",0.976
same,normalized growth,"locus YJR043C, strain POL32, stronger effect = lower value",0.947
same,normalized growth,"locus YJR066W, strain TOR1 (second series), stronger effect = lower value",0.996
same,normalized growth,"locus YJR066W, strain TOR1, stronger effect = lower value",1.05
same,normalized growth,"locus YJR075W, strain HOC1, stronger effect = lower value",0.988
same,normalized growth,"locus YKL048C, strain ELM1, stronger effect = lower value",0.959
same,normalized growth,"locus YKL067W, strain YNK1, stronger effect = lower value",0.976
same,normalized growth,"locus YKL101W, strain HSL1, stronger effect = lower value",0.949
same,normalized growth,"locus YKL190W, strain CNB1, stronger effect = lower value",0.924 (active)
